Laboratory results: PMC5540273 (PLoS ONE, 2017)

tested on: T1, PIK4CB
T1 construct: gene PI4KB
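Further: kd values determined as follow-up on hits from a single-replicate KINOMEscan panel screen.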

Row | Structure (SMILES) | Kd [µM]
1 | Cc1cc(N2Cc3ccccc3C2)nc(Nc2ccc(S(=O)(=O)N3CCOCC3)cc2)n1.Cl [GSK1669917] | > 10
2 | Cl.NC(=O)c1cccc(Nc2nccc(Nc3ccc(Oc4cccc(Cl)c4)c(Cl)c3)n2)c1 [GW659008] | > 10
3 | CS(=O)(=O)c1ccc(-c2nc3n(c2-c2ccncc2)CCC3)cc1 [SKF-105942] | > 10

tested on: PIKFYVE

Row | Structure (SMILES) | Kd [nM]
4 | COc1ccc2nc(-c3cccc(C)n3)nc(Nc3ccncc3)c2c1 [GSK204919] | 1200
5 | Cc1cccc(-c2nc(Nc3ccc4[nH]ncc4c3)c3ccccc3n2)n1 [GW857175] | 700
6 | O=C(Nc1n[nH]c2cc(-c3cccc(F)c3F)ccc12)C1CC1 [SB-733894] | > 10000
